From PubChem BioAssay
Calls of active or inactive are those of the source. Unless noted, how the calls were made is not given here.

Tests used:
[1] = system: Wnt5a (protein binding on small-molecule microarray); test: Wnt5a binders on small-molecule microarray, primary screen, biophysical, 635/667 nm fluorescence (AID 1142); conditions: 635 nm fluorescence, higher = more signal;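 further: fluorescence read at 667 nm with signal to noise per printed feature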
[2] = cell viability in Huh7 cells, primary screen, cytotoxicity control for HCV replication inhibitor project, CellTiter-Glo luminescence, basal, 48 h (AID 1143); conditions: Huh7 HCV replicon, higher = more signal, called active from +8 up or from −8 down;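 further: Huh7 hepatoma cells carrying a hepatitis C replication reporter with no stimulus; test concentration not given here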
[3] = P. aeruginosa biofilm formation inhibitors, primary screen, PAO1 strain, BacTiter-Glo luminescence, LB-PBS (AID 1144); conditions: 12 h, higher = more signal
[4] = CREB reporter modulators without forskolin, primary screen, cell-based, PC12, CRE-LacZ reporter, unstimulated (AID 1145); conditions: no forskolin, luminescence, 4.5 h, higher = more signal, called active from +8 up or from −8 down
[5] = CREB reporter modulators under forskolin, primary screen, cell-based, PC12, CRE-LacZ reporter, forskolin-stimulated (AID 1146); conditions: luminescence, 4.5 h, higher = more signal, called active from +8 up or from −8 down;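 further: PC12 cells with 6xCRE LacZ reporter stimulated by forskolin 10 µM; beta-galactosidase reporter signal reflecting CREB driven transcription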
[6] = target: Streptavidin (Streptomyces avidinii) (UniProt P22629); test: streptavidin binders on small-molecule microarray, primary screen, artefact control for SMM compound annotation, biophysical, 635/667 nm fluorescence (AID 1147); conditions: streptavidin binding, higher = more signal;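 further: signal reflects streptavidin binding to arrayed compounds as a control protein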
[7] = small-molecule binders of probe aInhba, primary screen, biochemical, small-molecule microarray, 635/667 nm fluorescence (AID 1148); conditions: higher = more signal;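 further: score merges 667nm spot fluorescence with signal-to-noise for antibody binding to printed compounds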
[8] = target: Torsin-1A (Homo sapiens) (UniProt O14656); test: torsin A binders from cell lysate, primary screen, small-molecule microarray, wild-type, 635/667 nm (AID 1149); conditions: COS7 hTOR1A-WT lysate, 635 nm fluorescence, higher = more signal
[9] = target: Torsin-1A (Homo sapiens) (UniProt O14656); test: small-molecule binders of mutant TOR1A in lysate, primary screen, cell lysate, small-molecule microarray, COS7 lysate, 635/667 nm fluorescence (AID 1150); conditions: COS7 hTOR1A mutant lysate, 635 nm fluorescence, higher = more signal;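 further: score pools 667 nm emission and signal to noise measuring lysate protein binding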
[10] = system: Sonic hedgehog protein (Shh); test: small-molecule binders of Shh protein, primary screen, biochemical, small-molecule microarray, 635/667 nm fluorescence (AID 1151); conditions: small-molecule microarray binding, 635 nm fluorescence; higher = more signal;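 further: Shh protein binding to compounds spotted on small-molecule microarray slides; score combines spot fluorescence intensity with signal-to-noise across triplicate slides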
[11] = E. coli DRC41 culture turbidity changes, primary screen, E. coli filamentation inducer project, strain DRC41, OD650, 48 h (AID 1152);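 further: E. coli MC1000 strain DRC41 lacking acrAB efflux pump and sulA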; conditions: E. coli DRC41 (acrAB sulA), higher = more signal, called active from +8 up or from −8 down
[12] = small-molecule binders of probe aLefty1, primary screen, biochemical, small-molecule microarray, 635/667 nm fluorescence (AID 1153); conditions: higher = more signal;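 further: score merges spot fluorescence with signal-to-noise ratio from the scanned slide images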
[13] = PSAC antagonists in infected red cells, primary screen, cell-based, P. falciparum Indochina, OD700, 1 h (AID 1154); conditions: P. falciparum Indochina infected RBC osmotic lysis, higher = more signal, called active from +8 up or from −8 down
[14] = PSAC antagonists in infected red cells, primary screen, cell-based, P. falciparum Indochina, OD700, 2 h (AID 1155);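 further: lysis reports solute entry through the parasite surface anion channel PSAC; channel blockers reduce lysis of infected cells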; conditions: P. falciparum Indochina infected erythrocytes, osmotic lysis OD700; higher = more signal, called active from +8 up or from −8 down
[15] = osmotic lysis modulators in infected erythrocytes, primary screen, PSAC antagonist project, cell-based, P. falciparum Indochina, OD700, 3 h (AID 1156); conditions: higher = more signal, called active from +8 up or from −8 down
[16] = PSAC antagonists in infected red cells, primary screen, cell-based, P. falciparum Indochina, OD700, 18 h (AID 1157); conditions: P. falciparum Indochina infected erythrocytes, osmotic lysis OD700, 18 h; higher = more signal, called active from +8 up or from −8 down
[17] = modulators of S6 phosphorylation in cells, primary screen, cell-based, A549, cytoblot, luminescence, serum-stimulated (AID 1158); conditions: A549 phospho-S6 cytoblot, 5 h, higher = more signal;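 further: serum-stimulated A549 lung adenocarcinoma cells; signal is phosphorylated S6 detected by cytoblot immunostaining with HRP secondary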
[18] = target: NADPH oxidase 2 (Homo sapiens) (UniProt P04839); test: NOX2-dependent H2O2 signal modulators, primary screen, NOX inhibitor project, cell-based, HEK293-NOX2, PMA-stimulated, Amplex Red fluorescence (AID 1159); conditions: 45 min, higher = more signal, called active from +8 up or from −8 down; further: test concentration not given here
[19] = target: NADPH oxidase 4 (Homo sapiens) (UniProt Q9NPH5); test: NOX4-dependent H2O2 signal modulators, primary screen, NOX inhibitor project, cell-based, HEK293-NOX4, tetracycline-induced, Amplex Red fluorescence (AID 1160); conditions: 45 min, higher = more signal, called active from +8 up or from −8 down
[20] = target: NADPH oxidase 5 (Homo sapiens) (UniProt Q96PH1); test: NOX5-dependent H2O2 signal modulators, primary screen, NOX inhibitor project, cell-based, HEK293-NOX5, Amplex Red fluorescence (AID 1161); conditions: HEK293-NOX5, ionomycin, 45 min, higher = more signal
Sequence of NADPH oxidase 5 (Homo sapiens) (Q96PH1 whole entry, looked up): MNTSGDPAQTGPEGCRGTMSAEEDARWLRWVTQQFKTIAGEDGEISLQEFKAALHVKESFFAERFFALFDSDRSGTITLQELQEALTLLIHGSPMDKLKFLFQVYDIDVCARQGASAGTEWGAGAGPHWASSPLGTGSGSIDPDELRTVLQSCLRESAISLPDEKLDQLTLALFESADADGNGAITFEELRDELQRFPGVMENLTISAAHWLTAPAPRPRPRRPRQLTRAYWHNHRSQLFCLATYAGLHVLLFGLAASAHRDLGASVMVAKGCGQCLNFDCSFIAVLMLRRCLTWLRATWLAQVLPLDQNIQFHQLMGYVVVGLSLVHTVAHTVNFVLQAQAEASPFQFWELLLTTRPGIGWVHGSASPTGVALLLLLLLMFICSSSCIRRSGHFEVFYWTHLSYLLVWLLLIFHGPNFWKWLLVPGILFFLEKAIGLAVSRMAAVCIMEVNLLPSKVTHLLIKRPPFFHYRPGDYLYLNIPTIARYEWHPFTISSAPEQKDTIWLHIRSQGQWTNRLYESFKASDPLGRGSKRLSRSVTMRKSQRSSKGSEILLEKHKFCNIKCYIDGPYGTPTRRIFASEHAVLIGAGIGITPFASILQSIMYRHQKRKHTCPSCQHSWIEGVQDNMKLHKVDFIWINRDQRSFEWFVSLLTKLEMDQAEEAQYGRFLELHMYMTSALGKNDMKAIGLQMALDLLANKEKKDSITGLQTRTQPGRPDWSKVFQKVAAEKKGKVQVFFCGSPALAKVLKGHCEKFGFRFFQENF

Sequence of Torsin-1A (Homo sapiens) (O14656 whole entry, looked up): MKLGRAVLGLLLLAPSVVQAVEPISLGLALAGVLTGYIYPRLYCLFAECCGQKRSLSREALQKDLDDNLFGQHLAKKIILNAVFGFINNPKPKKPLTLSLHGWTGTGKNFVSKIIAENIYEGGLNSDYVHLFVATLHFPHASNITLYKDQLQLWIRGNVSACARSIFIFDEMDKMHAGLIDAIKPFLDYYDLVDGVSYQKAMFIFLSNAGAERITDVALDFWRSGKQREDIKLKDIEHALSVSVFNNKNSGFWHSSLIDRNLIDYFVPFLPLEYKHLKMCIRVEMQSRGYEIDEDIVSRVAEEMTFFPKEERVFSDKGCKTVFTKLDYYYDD
Sequence of NADPH oxidase 2 (Homo sapiens) (P04839 whole entry, looked up): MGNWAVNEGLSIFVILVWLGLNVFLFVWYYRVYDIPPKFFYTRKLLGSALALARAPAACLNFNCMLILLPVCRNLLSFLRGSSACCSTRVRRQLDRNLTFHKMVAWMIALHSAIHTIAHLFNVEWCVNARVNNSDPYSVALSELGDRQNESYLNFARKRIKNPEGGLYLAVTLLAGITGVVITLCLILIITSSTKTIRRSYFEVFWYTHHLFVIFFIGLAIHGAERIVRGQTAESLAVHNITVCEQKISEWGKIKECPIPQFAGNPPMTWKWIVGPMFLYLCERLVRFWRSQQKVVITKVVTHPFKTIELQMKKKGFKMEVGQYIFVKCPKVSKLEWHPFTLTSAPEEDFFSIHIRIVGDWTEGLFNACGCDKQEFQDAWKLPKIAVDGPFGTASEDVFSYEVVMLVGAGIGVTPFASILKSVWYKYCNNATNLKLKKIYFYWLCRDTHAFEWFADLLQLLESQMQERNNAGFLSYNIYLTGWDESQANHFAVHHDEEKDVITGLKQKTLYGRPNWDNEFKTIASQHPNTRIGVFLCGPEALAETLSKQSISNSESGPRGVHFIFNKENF
Sequence of Streptavidin (Streptomyces avidinii) (P22629 whole entry, looked up): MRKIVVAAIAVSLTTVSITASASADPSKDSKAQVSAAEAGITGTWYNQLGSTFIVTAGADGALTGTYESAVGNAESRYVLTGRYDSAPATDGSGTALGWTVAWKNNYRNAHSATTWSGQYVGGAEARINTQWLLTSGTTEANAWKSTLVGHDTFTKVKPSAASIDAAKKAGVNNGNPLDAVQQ
Sequence of NADPH oxidase 4 (Homo sapiens) (Q9NPH5 whole entry, looked up): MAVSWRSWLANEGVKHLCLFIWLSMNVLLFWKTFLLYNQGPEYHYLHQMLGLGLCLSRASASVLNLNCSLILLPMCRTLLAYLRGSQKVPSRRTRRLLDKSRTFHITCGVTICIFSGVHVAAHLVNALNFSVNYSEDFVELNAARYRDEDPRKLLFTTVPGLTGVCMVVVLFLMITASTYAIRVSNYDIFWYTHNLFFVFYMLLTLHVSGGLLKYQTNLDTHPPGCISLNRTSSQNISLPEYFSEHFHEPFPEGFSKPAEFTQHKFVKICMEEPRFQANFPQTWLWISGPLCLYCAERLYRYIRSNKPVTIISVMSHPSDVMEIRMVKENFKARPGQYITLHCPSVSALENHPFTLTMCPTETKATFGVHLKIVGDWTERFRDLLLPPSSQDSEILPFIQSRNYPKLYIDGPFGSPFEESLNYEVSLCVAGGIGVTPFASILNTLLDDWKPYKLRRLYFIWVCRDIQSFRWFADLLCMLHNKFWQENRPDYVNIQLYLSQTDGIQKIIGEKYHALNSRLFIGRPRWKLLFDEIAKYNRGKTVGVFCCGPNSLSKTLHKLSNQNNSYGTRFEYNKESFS

Compound | composite z-score [1] | z-score [2] | z-score [3] | z-score [4] | z-score [5] | composite z-score [6] | composite z-score [7] | composite z-score [8] | composite z-score [9] | composite z-score [10] | z-score [11] | composite z-score [12] | z-score [13] | z-score [14] | z-score [15] | z-score [16] | z-score [17] | z-score [18] | z-score [19] | z-score [20]
CN1C(=O)C2C=CC(C(O)C=Cc3ccc([N+](=O)[O-])cc3)N(N3CCCCC3)C2C1=O (stereo not given) | 1.32 | 0.795 (inactive) | 0.287 (inactive) | -0.519 (inactive) | 0.855 (inactive) | 2.09 | 1.22 | 0.704 | 0.451 | 0.909 | -1.54 (inactive) | 1.11 | 2.72 (inactive) | 0.962 (inactive) | 0.714 (inactive) | 1.02 (inactive) | -0.9 | -0.542 (inactive) | -0.397 (inactive) | -1.25
CN1C(=O)C2C=CC(C(O)C(c3ccccc3)c3ccccc3)N(Nc3ccccc3)C2C1=O (stereo not given) | 0.35 | -1.91 (inactive) | -0.437 (inactive) | -0.14 (inactive) | 0.574 (inactive) | 1.49 | 0.0857 | 0.096 | 0.585 | 0.424 | -2.34 (inactive) | 0.516 | 1.63 (inactive) | 2.15 (inactive) | 0.742 (inactive) | 1.12 (inactive) | -0.946 | -1.39 (inactive) | -4.91 (inactive) | -2.44
C=CCOC(=O)[C@H]1[C@@H]2C(=O)O[C@@H](c3ccccc3)[C@@H](c3ccccc3)N2[C@@H](c2ccc(OCCOC(=O)[C@@H]3C[C@@H]4C(=O)NCC(=O)N4[C@@H]3c3ccc(O)cc3)cc2)[C@]12C(=O)Nc1ccc(I)cc12 | 1.07 | 0.586 (inactive) | 0.183 (inactive) | 0.0003 (inactive) | -0.53 (inactive) | 0.205 | -0.125 | 1.02 | 1.18 | 2.04 | -0.481 (inactive) | 0.0545 | 1.63 (inactive) | 1.39 (inactive) | 1.49 (inactive) | 0.816 (inactive) | 0.361 | 1.57 (inactive) | 1.28 (inactive) | 1.61
COc1ccccc1CN1C(=O)c2ccccc2[C@](Cc2ccccc2I)(C(=O)NC2CC2)[C@@H]1c1ccc(CO)cc1 | 0.811 | -4.58 (inactive) | -0.0735 (inactive) | 0.324 (inactive) | -0.572 (inactive) | 0.662 | 0.0374 | 0.427 | 0.71 | 2.06 | 0.203 (inactive) | -0.25 | 11.4 (active) | 1.35 (inactive) | 2.38 (inactive) | 0.99 (inactive) | -0.154 | -0.975 (inactive) | -0.89 (inactive) | -2.08
COC(=O)[C@@]1(Cc2ccc(OC)cc2)[C@H]2c3cc(C(=O)N4CCCC4)n(C[C@H](O)CO)c3C[C@H]2CN1C(=O)c1ccccc1 | 0.0149 | -0.132 (inactive) | -0.389 (inactive) | -0.365 (inactive) | 0.294 (inactive) | 0.528 | 0.0082 | -0.467 | 0.354 | -0.666 | -0.599 (inactive) | 0.132 | 1.24 (inactive) | -0.478 (inactive) | 0.425 (inactive) | 0.201 (inactive) | 0.245 | 0.4 (inactive) | 0.18 (inactive) | -3.78
COc1ccc(C(O)C2C=CC3C(=O)N(c4ccccc4)C(=O)C3N2Nc2ccccc2)c2ccccc12 (stereo not given) | 0.145 | -2.42 (inactive) | -1.12 (inactive) | 0.24 (inactive) | 1.79 (inactive) | 0.632 | 0.382 | -0.175 | 0.15 | -0.506 | -0.831 (inactive) | 0.318 | 6.65 (inactive) | 1.75 (inactive) | 0.303 (inactive) | 1.34 (inactive) | -0.654 | -1.48 (inactive) | -3.15 (inactive) | -2.57
CCCNC(=O)[C@@]1(C)c2ccccc2C(=O)N(C(C)C)[C@H]1c1ccc(CO)cc1 | 0.182 | -4.29 (inactive) | -0.744 (inactive) | 0.0279 (inactive) | 0.155 (inactive) | -0.586 | -0.0791 | 0.398 | -0.435 | -0.946 | -0.374 (inactive) | 0.0371 | 4.24 (inactive) | -0.445 (inactive) | 2.44 (inactive) | -0.804 (inactive) | 2.12 | -2.39 (inactive) | -2.3 (inactive) | -3.6
[N-]=[N+]=Nc1ccccc1[C@@H]1OC(c2ccc(OCCCO)cc2)=N[C@]1(CCS(=O)(=O)c1ccccc1)C(=O)N1CCCCC1 | 0.626 | -2.42 (inactive) | 0.0668 (inactive) | 1.43 (inactive) | -0.642 (inactive) | 1.45 | 0.453 | 1.09 | 0.736 | -0.394 | -0.112 (inactive) | 1.12 | 30.2 (active) | 25 (active) | 1.7 (inactive) | 3.94 (inactive) | -0.174 | -1.33 (inactive) | 1.85 (inactive) | 1.52
CN(C)CCCCNC(=O)[C@@H]1C[C@@H]2C(=O)N[C@@H](CCCCN)C(=O)N2[C@@H]1c1cccc(OCCO)c1 | -0.157 | 0.0925 (inactive) | -0.703 (inactive) | -0.805 (inactive) | -0.325 (inactive) | -0.521 | 0.245 | -1.37 | -2.02 | 0.985 | -0.389 (inactive) | 0.837 | 2.51 (inactive) | 0.337 (inactive) | -1.21 (inactive) | -0.0182 (inactive) | -0.446 | 1.36 (inactive) | 1.05 (inactive) | 1.43
